# From PubChem
# ALOX12 inh: blocks human arachidonate 12S-lipoxygenase. P18054. purified 12hLO, xylenol orange hydroperoxide absorbance. Potency, µM (series often up to 108 µM), without a hit: at the top dose activity change, negative = inhibition, usual class: inhibitors. 1.1% of 580,000 active. AID 1671190; further: on the % scale 0 is the no-effect control and ±100 the full control effect
#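 Purified human 12hLO at 150 nM in 25 mM Hepes, 0.01% Triton X-100, pH 7.0, preincubated 15 min at room temperature with compound. Reaction started with 40 uM arachidonic acid, 30 min at room temperature. Hydroperoxide measured by Fe-xylenol orange, 573/405 nm absorbance ratio.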
# GLP1R inv ag: inverse agonists of human GLP-1 receptor; 1.6% of 410,000 active; AID 624417; Potency, µM (titrated, usually from 38.3 µM), without a hit: at the top dose activity change, negative = inhibition, hits mostly inhibitors; HEK293 GLP-1R CRE-luciferase, luminescence, 24 h; GLP-1R form is constitutively active; P43220; further: on the % scale 0 is the no-effect control and ±100 the full control effect; nearly all actives have a fitted effect of over 55% in size
# Target sequence (P43220 whole entry, looked up): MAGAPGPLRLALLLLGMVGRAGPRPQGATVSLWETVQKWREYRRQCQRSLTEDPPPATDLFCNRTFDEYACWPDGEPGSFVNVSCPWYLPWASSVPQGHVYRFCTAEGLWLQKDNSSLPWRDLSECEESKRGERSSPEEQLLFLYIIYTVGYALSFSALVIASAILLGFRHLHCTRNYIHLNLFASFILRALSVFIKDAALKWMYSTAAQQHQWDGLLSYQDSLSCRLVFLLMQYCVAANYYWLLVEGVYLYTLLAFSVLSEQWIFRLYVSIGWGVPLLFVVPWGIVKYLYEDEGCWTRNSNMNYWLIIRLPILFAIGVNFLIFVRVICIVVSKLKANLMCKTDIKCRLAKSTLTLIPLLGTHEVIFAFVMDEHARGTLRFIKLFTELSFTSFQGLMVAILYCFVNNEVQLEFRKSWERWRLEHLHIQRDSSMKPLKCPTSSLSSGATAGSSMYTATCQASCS
#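 Using stably transfected HEK293 (constitutively active GLP-1R, cAMP-luciferase reporter), compounds were incubated 24 hr and luciferase measured by luminescence.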
# GRP78 ERSR act: ER stress response induction in glioma | U87-MG GRP78 promoter luciferase reporter, 16 h | Potency, µM, for the others: at the top dose activation, actives largely listed as activators | 0.02% of 420,000 active | AID 602332; further: series mostly up to about 76 µM; % of control where 0% means no effect; nearly all actives have a fitted effect of over 35% in size
#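 Stably transfected U87-MG glioma cells carrying a GRP78-based luciferase sensor; 16 h compound incubation. Luminescence end-point read 10 min after Bright-Glo addition at room temperature.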
# GLS inhibitor: inhibitors of human glutaminase (GLS); O94925; GLS enzymatic activity, qHTS titration; Potency, µM (top dose mostly 45.5 µM), for inactives: at the top dose activity change, negative = inhibition, actives largely listed as inhibitors; 0.21% of 410,000 active; further: on the % scale 0 is the no-effect control and ±100 the full control effect
#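 hKGA in 45 mM KH2PO4 pH 8.2, 0.02% Tween-20 with pin-transferred compounds; 1 mM L-glutamine (stock) plus glutamate oxidase/HRP/Amplex Red coupling added. Fluorescence read initially and after 30 min at RT.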
# GLP-1R agonist: agonists of human GLP-1 receptor; HEK293 GLP-1R CRE-luciferase, luminescence, 4-6 h; cells express a hypersensitive GLP-1R form; 0.007% of 380,000 active; Potency, µM (top dose mostly 45.6 µM), without a hit: at the top dose activation, most hits filed as activators; P43220; further: % of control where 0% means no effect
# PTHR1 agonist: PTHR1 (human) receptor agonism; HEK293 GP2 PTHR1 cells, GloSensor cAMP luminescence, 1 h; Potency, µM (top dose mostly 115 µM), for inactives: at the highest dose activation, actives largely listed as activators; 0.075% of 410,000 active; further: nearly all actives have a fitted effect of over 55% in size
#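 HEK-293-derived GP2 cells expressing PTHR1 and a GloSensor cAMP reporter, 3,000/well, plated overnight, given luciferin plus IBMX (each 0.5 mM as added) for 1 h at 37 °C, then compound for 1 h at 37 °C. Luminescence was read after 15 min at room temperature.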
# The depositor's hits bear a star; i = inactive; ? = inconclusive; . = not tested or not shown; [ ] = dose if it differs, or a comment. Compounds with a hit are over-represented: about 2.3% of the library has one in this group of screens. The call rests on the fitted dose curve; in most records, active means well fitted curve in the direction sought with a large enough effect; inconclusive means small, poorly fitted or top-dose-only effect, or another doubt; inactive means no such curve, though single readings can be large; an effect the other way counts as inactive or inconclusive. Potency means the concentration at half of the fitted maximal effect.
SMILES,ALOX12 inh,GLP1R inv ag,GRP78 ERSR act,GLS inhibitor,GLP-1R agonist,PTHR1 agonist
NC1=NC[C@H](Cc2ccc(O)cc2)N1CCc1cccc(F)c1,-3%,7%,1%,14%,-4%,i
COc1ccc(NC(=O)c2cccnc2NCCc2ccccc2)cc1,45µM*,?,0%,1%,25%,-15%
C[C@@]12CCC=C[C@H]1[C@H](c1ccc(/C=C/c3ccccc3)cc1F)N(Cc1ccccc1)C2=O,?,7.9µM*,-6%,2%,3%,-19%
COc1ccc(/C=N/n2c(C3CCCCC3)n[nH]c2=S)c(OC)c1,40µM*,?,-5%,?,20%,i
CCOc1ccc(S(=O)(=O)n2ccnc2CC)cc1C,-25%,.,.,.,.,.
O=C(Nc1cccc(C(F)(F)F)c1)c1cccc(NC(=O)c2cc(=O)c3ccccc3o2)c1,-22%,.,.,.,.,.
COc1ccc(NC(=S)NC(=O)c2ccc3c(c2)OCCO3)cc1,7.1µM*,29%,21%,23%,17%,-49%
Cc1nc2ccc(S(=O)(=O)N(CC(=O)N3CCN(C)CC3)Cc3ccccc3)cc2s1,-6%,.,.,.,.,.
CC(C)n1cc(/C=C2/NC(=O)N(c3cccc(Cl)c3)C2=O)c2ccccc21,-1%,-4%,-7%,13%,-6%,-9%
CC(C)OC(=O)CSc1nc(Cc2ccccc2)nc2ccccc12,-27%,13µM*,-4%,10%,15%,-34%
CCCCCC(=O)Nc1nc(C)c(-c2csc(Nc3ccccc3OC)n2)s1,-29%,19%,-2%,13%,-3%,21%
CCS(=O)c1ccccc1C(=O)NCc1ccc(C)cc1 (stereo unspecified),18µM*,.,.,.,.,.
CCCn1c(C)cc(C(=O)CSc2nc3cc(S(N)(=O)=O)ccc3n2CC)c1C,-24%,.,.,.,.,.
O=C(N/N=C/c1ccccc1OC(=O)c1ccc2c(c1)OCO2)c1cccc(F)c1,-3%,10µM*,6%,-14%,0%,i
Cc1nc(N2CCC(NC(=O)c3ccc4ccccc4n3)CC2)cc(C(F)(F)F)n1,-4%,.,.,.,.,.
CN1CCN(c2ccc(NC(=O)CSc3nnnn3-c3ccccc3Cl)cc2)CC1,-13%,5µM*,-1%,36%,-1%,?
COc1ccc(NS(=O)(=O)c2ccc(N3CCCC3)c(NC(=S)Nc3cccc(C)c3C)c2)cc1,16µM*,-18%,-2%,21%,0%,i
S=C(NCc1ccccc1)NCc1cccc(Cl)c1,?,?,-5%,5%,-1%,-5%
O=[N+]([O-])c1cc(-c2csc(NCCc3nc4cc(Cl)c(N5CCCCC5)cc4n3CCCO)n2)ccc1Cl,-7%,2.2µM*,-2%,15%,-1%,-21%
CC(=O)OC1=CSc2cccc3cccc1c23,40µM*,.,.,.,.,.
COCCCN1C(=O)c2[nH]nc(-c3ccccc3O)c2C1c1ccc(OCc2ccccc2)cc1 (stereo unspecified),-8%,?,?,9%,.,-90%
CC(=O)c1ccc(N2CCN(c3ccc(C(N)=O)cc3[N+](=O)[O-])CC2)cc1,-1%,3%,-1%,5%,7%,-24%
O=C(CN1CCc2sccc2C1c1cccs1)Nc1cccc(F)c1 (stereo unspecified),2%,.,.,.,.,.
O=C(Cn1sc2ccccc2c1=O)Nc1ccc(Br)cc1,?,-14%,-1%,7.1µM*,24%,-29%
S=C(NCc1ccccc1)Nc1cccc2ccccc12,45µM*,10µM*,0%,24%,-3%,-37%
SMILES,ALOX12 inh,GLP1R inv ag,GRP78 ERSR act,GLS inhibitor,GLP-1R agonist,PTHR1 agonist
CCN(CC)CCNC(=O)c1ccc(NC(=O)c2cccc(S(=O)(=O)N3c4ccccc4CC3C)c2)cc1 (stereo unspecified),-9%,5.6µM*,-6%,0%,24%,i
O=C(O)/C(=C\c1ccc(Br)cc1)Sc1nc2ccccc2s1,8.9µM*,.,.,.,.,.
O=c1n(-c2ccc(F)cc2F)nc2n1CCN(Cc1cccc3ccccc13)C2,28µM*,.,.,.,.,.
CC1CCCN(CCOc2ccc3ccccc3c2Br)C1 (stereo unspecified),?,10µM*,-2%,0%,20%,i
CCOC(=O)c1cc(-c2ccccc2)n(CCCC(=O)Nc2ccc(C(C)C)cc2)c1C,-13%,?,-3%,6%,.,-14%
CCN1CCN(c2ccc(NC(=O)c3ccc(Cl)c(S(=O)(=O)N4CCCC4)c3)cc2)CC1,?,3.5µM*,0%,3%,-3%,-10%
O=C(CSc1ncc(-c2ccc(Cl)cc2)o1)Nc1ccc(Cl)cc1,-4%,.,.,.,.,.
COC1=C(Br)C(=O)c2ncccc2C1=O,25µM*,?,-13%,?,-30%,-71%
Cc1ccc2nc(N3C(=O)C(O)=C(C(=O)c4ccco4)C3c3cccs3)sc2c1 (stereo unspecified),18µM*,0%,5%,?,6%,6%[57.5 µM]
O=S1(=O)N=C(Nc2nc3c(s2)CCCC3)c2ccccc21,0%,4.5µM*,-5%,2%,-33%,-12%
Cc1cc2nc(C(F)(F)F)c(=O)n(C(C)C(=O)NCc3ccccc3)c2cc1C (stereo unspecified),-13%,.,.,.,.,.
Cc1nc2c(=O)[nH]c(=S)n(C)c2nc1C,32µM*,4%,-3%,6%,2%,3%
Cc1ccc2c(n1)N(C)[C@H](CO)CCN(Cc1ccc(C(F)(F)F)cc1)C2,7%[176 µM],.,.,.,.,.
O=C(O)/C(=C\c1c(C(=O)O)[nH]c2cc(Cl)cc(Cl)c12)c1ccccc1,35µM*,10%,-2%,57%,0%,-5%
O=C(C(Cc1ccccc1)n1cccc1)N1CCN(c2cccc(Cl)c2)CC1 (stereo unspecified),-24%,11µM*,-2%,0%,-2%,-36%
CC(=O)NCCc1ccc(C(=O)COc2c(Cl)cccc2Cl)s1,6%,.,.,.,.,.
CCCCOCCCNC(=O)CCC(=O)NC1CCCCC1,16%,.,.,.,.,.
COCCNc1nnc(Cc2ccc(OC)c(OC)c2)c(=O)[nH]1,6%,21%,7%,-17%,16%,-2%
Cc1cc(Nc2cccc(Cl)c2)nc2ccc(NC(=O)c3cccnc3)cc12,-5%,?,-10%,-12%,-6%,-20%
O=C1COc2ccc(-c3ccoc3)nc2CN1Cc1ccc(C(F)(F)F)cc1,40µM*,.,.,.,.,.
O=[N+]([O-])c1ccc(Cl)c(CN2CCC(O)CC2)c1,-12%,0%,-5%,-4%,-1%,i
Cc1c(C(O)CN2CCN(Cc3ccc4c(c3)OCO4)CC2)c2ccccc2n1C (stereo unspecified),45µM*,1%,-4%,2%,-9%,i
CCOC(=O)c1[nH]c(C)c(CCC(=O)N2CCC(C(=O)NCCN(C)C)CC2)c1C,7%,.,.,.,.,.
COc1ccc(C(=O)N2CCC3(CC2)CC(O)CCO3)cc1F (stereo unspecified),27%,.,.,.,.,.
CCC(=O)Nc1sc(Cc2ccccc2)c(C)c1C(N)=O,-24%,27%,-2%,-29%,12%,i
C=CCc1ccccc1OCC(O)CN1CCN(c2ccc(C)cc2)CC1 (stereo unspecified),0.56µM*,?,-4%,-2%,3%,i
CCC1=Nc2ccccc2N=C(NC(=O)c2ccc(OC)cc2)C1c1ccc(OC)c(OC)c1 (stereo unspecified),0%,.,.,.,.,.
